Compound activity deposited in PubChem by Broad Institute.
Shown is part of a subset that was picked to be rich in hits.
IDE exosite inh = displaces the probe from the exo-site of human IDE; AID 1259349; z-score at 20 µM; purified IDE, FL-6b probe fluorescence polarization; hits give low values; hit rate 6.3% among 17,000;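 active = z-score of -3 or lower, meaning strong loss of probe binding signal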;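 also: His-tagged human IDE residues 42-1019 made in E. coli with 30 nM FL-6b probe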
Of the large screens only hits and unclear results are named; the others gave an inactive call.

O=C(O)[C@@H]1[C@@H](CO)[C@@H]2Cn3c(ccc(-c4ccncc4)c3=O)[C@H]1N2S(=O)(=O)c1ccccc1F	none
C/C=C/c1ccc(C2[C@@H]3CN(Cc4cccnc4)C[C@H]2N3)cc1 (stereo partly drawn)	none
COc1ccc(C#Cc2ccc([C@H]3[C@@H](CO)N4CCCCN(C(=O)Cc5cccnc5)C[C@@H]34)cc2)cc1	none
C/C=C/c1ccc([C@@H]2[C@@H](CO)N3CCCCN(C(=O)Cc4ccncc4)C[C@H]23)cc1	none
CN1[C@H](CO)[C@H]2c3ccccc3NC[C@H]21	none
O=C(Cc1ccccn1)N1CCCCN2[C@H](C1)[C@H](c1ccc(-c3ccc(F)cc3)cc1)[C@@H]2CO	none
O=C(Cc1cccnc1)N1CCCCN2[C@H](CO)[C@H](c3ccc(C#CC4CCCC4)cc3)[C@H]2C1	none
COc1ccc(C#Cc2ccc([C@@H]3[C@@H](CO)N4CCCCN(C(=O)Cc5cccnc5)C[C@@H]34)cc2)cc1	none
O=C(Cc1ccccn1)N1CCCCN2[C@H](CO)[C@@H](c3ccc(-c4ccccc4F)cc3)[C@@H]2C1	IDE exosite inh -4.7
O=C(Cc1ccccn1)N1CCCCN2[C@@H](CO)[C@H](c3ccc(-c4ccc(F)cc4)cc3)[C@@H]2C1	none
O=C(Cc1ccccn1)N1CCCCN2[C@H](CO)[C@H](c3ccc(-c4ccccc4F)cc3)[C@@H]2C1	IDE exosite inh -4.2
COc1ccc(-c2ccc([C@@H]3[C@H](CO)N4CCCCN(C(=O)Cc5ccncc5)C[C@@H]34)cc2)cc1	none
O=C(O)C[C@@H]1CC[C@H]2NC[C@@H](O)COC[C@@H]2O1	none
CC(C)CC#Cc1ccc([C@H]2[C@H](CO)N3CCCCN(C(=O)Cc4ccccn4)C[C@@H]23)cc1	none
O=C(Cc1ccccn1)N1CCCCN2[C@@H](CO)[C@@H](c3ccc(-c4ccc(F)cc4)cc3)[C@@H]2C1	none
COc1ccc(-c2ccc([C@H]3[C@@H](CO)N4CCCCN(C(=O)Cc5ccncc5)C[C@H]34)cc2)cc1	none
O=C(Cc1ccccn1)N1CCCCN2[C@H](C1)[C@@H](c1ccc(-c3ccc(F)cc3)cc1)[C@@H]2CO	none
